T cruzi growth = T. cruzi intracellular proliferation inhibitors, primary screen, cell-based, beta-gal Tulahuen parasites, NIH3T3 host, luminescence; T. cruzi beta-gal in NIH3T3, GalScreen luminescence, 90 h; inhibition, % at 8.34 µM; 5.9% of 77,000 active; AID 624255, 2012;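 active means mean inhibition above about 93%, with at least 55% of replicates each passing it, limit read from the data, passing the limit was not always enough; inconclusive means only one of those two conditions holds; inactive means neither condition holds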
Pf Dd2 inh = P. falciparum Dd2 growth inhibitors, primary screen, SYBR Green fluorescence, single dose replicates; 72 h; hits give low values; 2.3% of 94,000 active; AID 1159554, 2015; activity change, % at 10 µM; in the data active means activity change below about -80%; inconclusive means no clear call, values can overlap the other calls
C diff growth = C. difficile growth inhibitors, primary screen, HTS; 0.25% of 86,000 active; Clostridium difficile clinical isolate growth, OD600, 24 h; hits give low values; growth activity, negative = inhibition, % at 16 µg/mL (by protocol);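 active means mean growth activity at or below -80% and every replicate also at or below -80%; inconclusive means mean at or below -80% but some replicate above -80%; inactive means mean growth activity above -80%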;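 further: 0% = DMSO wells and -100% = levofloxacin 16 µg/mL wells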
* hit, by the source's call; ? = inconclusive; nt = not tested or not shown; ! = a repeat was not active. Hits are enriched below; roughly 6.8% of the tested compounds scored in any of these assays.

SMILES	T cruzi growth	Pf Dd2 inh	C diff growth
COc1ccc2c3c([nH]c2c1)[C@H](CO)N(C(=O)Nc1ccc(F)cc1)CC31CN(C(=O)Cc2ccccc2)C1	nt	-15	-18
NCCCCCCNC(=O)[C@H]1C[C@H]2C(=O)N[C@@H](Cc3ccccc3)C(=O)N2[C@H]1c1cccc(OCCO)c1	nt	nt	-2
O=S(=O)(c1ccccc1)N1C[C@@H]2N[C@H](C1)C2c1ccc(/C=C/c2ccccc2)cc1 (stereo partly drawn)	nt	-37	-96*!
C[C@H]1CN([C@@H](C)CO)C(=O)Cc2cc(NS(=O)(=O)c3ccc(F)cc3)ccc2O[C@H]1CN(C)CC1CCCCC1	67	-30	9
C[C@@H]1CCCCO[C@@H](CN(C)S(=O)(=O)c2cn(C)cn2)[C@H](C)CN([C@H](C)CO)C(=O)c2cc(NC(=O)Nc3ccc(C(F)(F)F)cc3)ccc2O1	31	-88*	0
Cc1noc(C)c1NC(=O)N(C)C[C@@H]1OCCCC[C@@H](C)Oc2ccc(NC(=O)NC3CCCCC3)cc2C(=O)N([C@H](C)CO)C[C@@H]1C	34	-28	0
CN1C(=O)c2cc(NC(=O)c3cccs3)ccc2OC[C@H]2O[C@H](CC(=O)N3CCOCC3)CC[C@H]21	24	-5	6
C[C@@H]1CN([C@@H](C)CO)C(=O)c2cc(/C=C/c3ccccc3)cnc2O[C@H]1CN(C)C(=O)c1cnccn1	nt	-2	-4
CCCNC(=O)Nc1ccc2c(c1)C(=O)N(C)C[C@@H](OC)[C@@H](C)CN(Cc1ccncc1)[C@@H](C)CO2	-5	-22	0
C[C@@H]1CN([C@@H](C)CO)S(=O)(=O)c2ccc(C#Cc3ccccc3)cc2O[C@H]1CN(C)C(=O)C1CC1	67	-89*	-15
COc1ccccc1C#Cc1ccc2c(c1)O[C@H](CN(C)Cc1cncnc1)[C@@H](C)CN([C@@H](C)CO)S2(=O)=O	117	-37	-1
CC(=O)N[C@H]1CC[C@H](CCNC(=O)Nc2ccc(C(F)(F)F)cc2)O[C@H]1CO	29	9	-95*
CN(C)C(=O)C[C@H]1CC[C@@H](NC(=O)NC2CCCCC2)[C@@H](CO)O1	nt	8	-2
C[C@@H]1CN([C@H](C)CO)C(=O)c2cc(NC(=O)Nc3ccccc3)ccc2O[C@@H](C)CCCCO[C@H]1CN(C)Cc1ccc2c(c1)OCO2	62	-82*	26
C[C@@H]1CCCCO[C@H](CN(C)C(=O)Nc2ccc3c(c2)OCO3)[C@H](C)CN([C@H](C)CO)C(=O)c2cc(NC(=O)C3CCCCC3)ccc2O1	47	-86*	-5
COc1ccc2c3c([nH]c2c1)[C@@H](CO)N(C(=O)Nc1ccc(F)cc1)CC31CCN(Cc2cc(F)ccc2F)CC1	nt	-77	62
C/C=C/c1ccc2c(c1)O[C@H](CN(C)C(=O)c1cccc(F)c1)[C@H](C)CN([C@H](C)CO)S2(=O)=O	78	-40	-1
CN1c2ccc(-c3cccc(C#N)c3)cc2[C@H]2[C@H](CCN2C(=O)CN2CCOCC2)[C@@H]1CO	57	-65	-6
CC(C)C#Cc1ccc([C@H]2[C@@H](CO)N(C(=O)c3cccc(F)c3)[C@H]2C#N)cc1	93	-69	7
O=C(C[C@@H]1C[C@@H]2c3cc(NC(=O)NC4CCCC4)ccc3O[C@@H]2[C@@H](CO)O1)NCc1ccc(Cl)cc1	25	-26	-2
COCCNC(=O)C[C@@H]1CC[C@H]2[C@@H](COC[C@H](O)CN2Cc2cccc(-c3ccncc3)c2)O1	84	9	6
O=C(C[C@H]1CC[C@@H]2[C@H](COC[C@@H](O)CN2Cc2nccs2)O1)NCc1ccccc1	-12	3	nt
COc1ccc(C#Cc2ccc3c(c2)[C@H]2[C@H](CCN2Cc2ccncc2)[C@@H](CO)N3)cc1	nt	-92*	5
COc1cccc(C(=O)Nc2ccc3c(c2)C(=O)N(C)C[C@@H](OC)[C@@H](C)CN(C(=O)C2CCCC2)[C@@H](C)CO3)c1	60	nt	nt
C[C@@H]1CN([C@H](C)CO)C(=O)Cc2cc(NC(=O)Nc3ccc(F)cc3)ccc2O[C@@H]1CN(C)CC1CCCCC1	69	-33	4
SMILES	T cruzi growth	Pf Dd2 inh	C diff growth
C[C@@H]1CN([C@@H](C)CO)C(=O)c2cc(N(C)C)ccc2O[C@@H](C)CCCCO[C@@H]1CN(C)Cc1ccc(C(F)(F)F)cc1	74	-21	22
Cc1ccc(S(=O)(=O)N(C)C[C@H]2OCc3ccccc3-c3c(n(C)c4ccccc34)C(=O)N([C@@H](C)CO)C[C@@H]2C)cc1	55	-92*	nt
C[C@H](CO)N1C[C@H](C)[C@H](CN(C)C(=O)Nc2cccc3ccccc23)Oc2c(NC(=O)c3cnccn3)cccc2C1=O	37	0	-1
CCCC#Cc1ccc([C@H]2[C@@H](CO)N3CCCCN(Cc4ccncc4)C[C@H]23)cc1	49	-71	17
COc1ccc2c3c([nH]c2c1)[C@@H](CO)N(Cc1nccs1)CC31CN(C(=O)C2CCCCC2)C1	nt	-3	-10
C[C@@H]1CN([C@@H](C)CO)C(=O)Cc2cc(NC(=O)Cc3cn(C)c4ccccc34)ccc2O[C@H]1CN(C)Cc1ccc(Oc2ccccc2)cc1	9	-90*	41
O=C(NC1CCC1)[C@H]1N[C@H]2c3ccc(-c4cccc(F)c4)c(=O)n3C[C@H]2[C@@H]1CO	34	-2	-1
O=C(C[C@H]1CC[C@@H]2[C@H](COC[C@@H](O)CN2Cc2cc(F)ccc2F)O1)N[C@@H]1CCN(Cc2ccccc2)C1	79	-66	8
C[C@@H]1CN([C@@H](C)CO)C(=O)c2cc(NS(=O)(=O)c3cccs3)ccc2O[C@@H](C)CCCCO[C@@H]1CN(C)S(=O)(=O)c1ccc(F)cc1	61	-83*	26
CO[C@@H]1CN(C)C(=O)c2cc(NC(=O)c3nc4ccccc4s3)ccc2OC[C@H](C)NC[C@H]1C	-34	-85*	nt
O=C(C[C@H]1C[C@H]2c3cc(NC(=O)C4CCOCC4)ccc3O[C@H]2[C@H](CO)O1)NCc1ccccc1	20	6	4
C[C@@H]1CCCCO[C@H](CN(C)C(=O)c2ccncc2)[C@H](C)CN([C@H](C)CO)C(=O)c2cc(NS(=O)(=O)c3ccccc3)ccc2O1	-92	-27	nt
COc1ccc(C#Cc2cnc3c(c2)C(=O)N([C@H](C)CO)C[C@H](C)[C@H](CN(C)C(=O)c2ccccc2F)O3)cc1	60	-84*	10
COc1cccc(C(=O)Nc2ccc3c(c2)OC[C@H](C)N(CCc2ccccc2)C[C@H](C)[C@H](OC)CN(C)C3=O)c1	36	-61	nt
C[C@@H]1CCCCO[C@H](CN(C)CC2CCCCC2)[C@@H](C)CN([C@H](C)CO)C(=O)c2cc(NC(=O)Nc3ccc(C(F)(F)F)cc3)ccc2O1	96	-37	-59
Cc1noc(C)c1NC(=O)Nc1ccc2c(c1)C(=O)N([C@H](C)CO)C[C@H](C)[C@H](CN(C)CC1CCCCC1)OCCCC[C@@H](C)O2	9	3	4
Cc1ccccc1-c1ccc(C2[C@H]3CNC[C@@H]2N3C(=O)Nc2ccc(F)cc2)cc1 (stereo partly drawn)	nt	2	59
N#Cc1cccc(-c2ccc(C3[C@@H]4CN(Cc5ccccc5)C[C@H]3N4)cc2)c1 (stereo partly drawn)	nt	-91*!	34
